# Measurements published in article PMC11006913.
# Residue numbers refer to the chain shown, from its start.
# Tests used:
# Assay in all cases: PBM; 200 nM protein, PBS
# Settings in all cases: dsDNA, one strand shown
# HOXB4 [1] = molecular target: HOXB4 (Homo sapiens, UniProt P17483 148-234)
# PAX4 [2] = molecular target: T1, PAX4 (Homo sapiens, UniProt O43316 9-242, R200K)
# T1 sequence: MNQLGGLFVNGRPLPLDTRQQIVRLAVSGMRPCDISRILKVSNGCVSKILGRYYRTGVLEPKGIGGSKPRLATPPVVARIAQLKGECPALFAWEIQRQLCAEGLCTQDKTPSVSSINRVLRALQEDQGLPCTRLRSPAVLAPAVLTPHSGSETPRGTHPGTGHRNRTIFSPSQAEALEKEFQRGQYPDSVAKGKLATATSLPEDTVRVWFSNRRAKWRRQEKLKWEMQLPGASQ
# PAX4 [3] = molecular target: T2, PAX4 (Homo sapiens, UniProt O43316 9-242)
# T2 sequence: T1 sequence with K192R
# HOXB4 [4] = molecular target: HOXB4 (Homo sapiens, UniProt P17483 148-234, V174I)
# HOXB4 (Homo sapiens, UniProt P17483 148-234, V174I), sequence (P17483 148-234 V174I): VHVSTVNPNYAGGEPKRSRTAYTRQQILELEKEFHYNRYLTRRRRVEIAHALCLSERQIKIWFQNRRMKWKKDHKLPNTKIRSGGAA
# PAX4 [5] = molecular target: T3, PAX4 (Homo sapiens, UniProt O43316 9-242, R200Q)
# T3 sequence: T1 sequence with K192Q
# PAX4 [6] = molecular target: T4, PAX4 (Homo sapiens, UniProt O43316 9-242, F177V)
# T4 sequence: T1 sequence with F169V, K192R
# PAX4 [7] = molecular target: T5, PAX4 (Homo sapiens, UniProt O43316 9-242, F177Y)
# T5 sequence: T1 sequence with F169Y, K192R
# PAX4 [8] = molecular target: T6, PAX4 (Homo sapiens, UniProt O43316 9-242, R227W)
# T6 sequence: T1 sequence with K192R, R219W
# ALX4 [9] = molecular target: ALX4 (Homo sapiens, UniProt Q9H161 200-286)
# ALX4 (Homo sapiens, UniProt Q9H161 200-286), sequence (Q9H161 200-286): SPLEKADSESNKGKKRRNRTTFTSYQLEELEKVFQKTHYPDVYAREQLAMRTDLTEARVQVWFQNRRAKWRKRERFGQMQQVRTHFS
# ALX4 [10] = molecular target: ALX4 (Homo sapiens, UniProt Q9H161 200-286, Q225E)
# ALX4 (Homo sapiens, UniProt Q9H161 200-286, Q225E), sequence (Q9H161 200-286 Q225E): as the sequence (Q9H161 200-286) above, with Q26E counted along it
# ALX3 [11] = molecular target: ALX3 (Homo sapiens, UniProt O95076 139-225, N203Q)
# ALX3 (Homo sapiens, UniProt O95076 139-225, N203Q), sequence (O95076 139-225 N203Q): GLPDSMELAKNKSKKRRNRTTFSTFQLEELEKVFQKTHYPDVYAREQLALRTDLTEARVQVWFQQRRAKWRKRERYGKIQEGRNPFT
# ALX3 [12] = molecular target: ALX3 (Homo sapiens, UniProt O95076 139-225)
# ALX3 (Homo sapiens, UniProt O95076 139-225), sequence (O95076 139-225): as the sequence (O95076 139-225 N203Q) above, with Q65N counted along it
# PROP1 [13] = molecular target: PROP1 (Homo sapiens, UniProt O75360 56-141)
# PROP1 (Homo sapiens, UniProt O75360 56-141), sequence (O75360 56-141): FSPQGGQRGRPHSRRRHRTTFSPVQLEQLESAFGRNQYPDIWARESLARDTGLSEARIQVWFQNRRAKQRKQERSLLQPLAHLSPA
# PROP1 [14] = molecular target: PROP1 (Homo sapiens, UniProt O75360 56-141, R99H)
# PROP1 (Homo sapiens, UniProt O75360 56-141, R99H), sequence (O75360 56-141 R99H): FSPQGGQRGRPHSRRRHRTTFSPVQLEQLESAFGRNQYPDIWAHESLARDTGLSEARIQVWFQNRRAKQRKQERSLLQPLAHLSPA
# ALX3 [15] = molecular target: ALX3 (Homo sapiens, UniProt O95076 139-225, L168Q)
# ALX3 (Homo sapiens, UniProt O95076 139-225, L168Q), sequence (O95076 139-225 L168Q): as the sequence (O95076 139-225 N203Q) above, with L30Q, Q65N counted along it
# ALX3 [16] = molecular target: ALX3 (Homo sapiens, UniProt O95076 139-225, L168V)
# ALX3 (Homo sapiens, UniProt O95076 139-225, L168V), sequence (O95076 139-225 L168V): as the sequence (O95076 139-225 N203Q) above, with L30V, Q65N counted along it
# PROP1 [17] = molecular target: PROP1 (Homo sapiens, UniProt O75360 56-141, F88S)
# PROP1 (Homo sapiens, UniProt O75360 56-141, F88S), sequence (O75360 56-141 F88S): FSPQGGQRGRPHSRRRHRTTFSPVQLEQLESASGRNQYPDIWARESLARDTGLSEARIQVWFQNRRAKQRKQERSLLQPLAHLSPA
# ALX3 [18] = molecular target: ALX3 (Homo sapiens, UniProt O95076 139-225, N203S)
# ALX3 (Homo sapiens, UniProt O95076 139-225, N203S), sequence (O95076 139-225 N203S): as the sequence (O95076 139-225 N203Q) above, with Q65S counted along it
# HOXB6 [19] = molecular target: HOXB6 (Homo sapiens, UniProt P17509 132-218, K202E)
# HOXB6 (Homo sapiens, UniProt P17509 132-218, K202E), sequence (P17509 132-218 K202E): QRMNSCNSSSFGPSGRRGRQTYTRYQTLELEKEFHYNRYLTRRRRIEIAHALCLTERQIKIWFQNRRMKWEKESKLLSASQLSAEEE
# ALX1 [20] = molecular target: ALX1 (Homo sapiens, UniProt Q15699 118-204, L144V)
# ALX1 (Homo sapiens, UniProt Q15699 118-204, L144V), sequence (Q15699 118-204 L144V): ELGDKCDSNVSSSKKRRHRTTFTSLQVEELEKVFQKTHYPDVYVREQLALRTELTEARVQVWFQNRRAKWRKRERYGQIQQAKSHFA
# ALX1 [21] = molecular target: ALX1 (Homo sapiens, UniProt Q15699 118-204, L144R)
# ALX1 (Homo sapiens, UniProt Q15699 118-204, L144R), sequence (Q15699 118-204 L144R): as the sequence (Q15699 118-204 L144V) above, with V27R counted along it
# ALX1 [22] = molecular target: ALX1 (Homo sapiens, UniProt Q15699 118-204)
# ALX1 (Homo sapiens, UniProt Q15699 118-204), sequence (Q15699 118-204): as the sequence (Q15699 118-204 L144V) above, with V27L counted along it
# HOXB6 [23] = molecular target: HOXB6 (Homo sapiens, UniProt P17509 132-218)
# HOXB6 (Homo sapiens, UniProt P17509 132-218), sequence (P17509 132-218): as the sequence (P17509 132-218 K202E) above, with E71K counted along it
# HOXC10 [24] = molecular target: HOXC10 (Homo sapiens, UniProt Q9NYD6 254-340)
# HOXC10 (Homo sapiens, UniProt Q9NYD6 254-340), sequence (Q9NYD6 254-340): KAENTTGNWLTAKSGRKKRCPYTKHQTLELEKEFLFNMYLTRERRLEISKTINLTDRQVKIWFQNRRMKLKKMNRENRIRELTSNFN
# NKX2-6 = molecular target: T7, NKX2-6 (Homo sapiens, UniProt A6NCS4 118-204, R150C)
# T7 sequence: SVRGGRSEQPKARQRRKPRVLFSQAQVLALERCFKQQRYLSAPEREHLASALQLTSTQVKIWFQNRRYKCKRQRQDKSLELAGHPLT
# MSX2 [25] = molecular target: MSX2 (Homo sapiens, UniProt P35548 130-214, R199I)
# MSX2 (Homo sapiens, UniProt P35548 130-214, R199I), sequence (P35548 130-214 R199I): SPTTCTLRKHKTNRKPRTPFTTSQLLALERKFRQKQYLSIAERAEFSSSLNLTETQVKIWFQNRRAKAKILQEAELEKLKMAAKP
# HOXC10 [26] = molecular target: HOXC10 (Homo sapiens, UniProt Q9NYD6 254-340, K271E)
# HOXC10 (Homo sapiens, UniProt Q9NYD6 254-340, K271E), sequence (Q9NYD6 254-340 K271E): as the sequence (Q9NYD6 254-340) above, with K18E counted along it
# MSX2 [27] = molecular target: MSX2 (Homo sapiens, UniProt P35548 130-214)
# MSX2 (Homo sapiens, UniProt P35548 130-214), sequence (P35548 130-214): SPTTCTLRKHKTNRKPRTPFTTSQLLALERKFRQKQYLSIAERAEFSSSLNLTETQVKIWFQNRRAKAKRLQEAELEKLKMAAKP
# MSX2 [28] = molecular target: MSX2 (Homo sapiens, UniProt P35548 130-214, F161Y)
# MSX2 (Homo sapiens, UniProt P35548 130-214, F161Y), sequence (P35548 130-214 F161Y): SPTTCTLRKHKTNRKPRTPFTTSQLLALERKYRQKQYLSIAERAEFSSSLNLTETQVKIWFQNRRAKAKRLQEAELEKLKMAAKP
# HOXA2 [29] = molecular target: HOXA2 (Homo sapiens, UniProt O43364 129-215, R185T)
# HOXA2 (Homo sapiens, UniProt O43364 129-215, R185T), sequence (O43364 129-215 R185T): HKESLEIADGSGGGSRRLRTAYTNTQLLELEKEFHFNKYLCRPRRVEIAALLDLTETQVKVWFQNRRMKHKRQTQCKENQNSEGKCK
# HOXD13 [30] = molecular target: HOXD13 (Homo sapiens, UniProt P35453 263-343, T313R)
# HOXD13 (Homo sapiens, UniProt P35453 263-343, T313R), sequence (P35453 263-343 T313R): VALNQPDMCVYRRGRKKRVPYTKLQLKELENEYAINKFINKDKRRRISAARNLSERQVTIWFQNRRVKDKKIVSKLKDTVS
# HOXA2 [31] = molecular target: HOXA2 (Homo sapiens, UniProt O43364 129-215, R185K)
# HOXA2 (Homo sapiens, UniProt O43364 129-215, R185K), sequence (O43364 129-215 R185K): as the sequence (O43364 129-215 R185T) above, with T57K counted along it
# HOXD13 [32] = molecular target: HOXD13 (Homo sapiens, UniProt P35453 263-343)
# HOXD13 (Homo sapiens, UniProt P35453 263-343), sequence (P35453 263-343): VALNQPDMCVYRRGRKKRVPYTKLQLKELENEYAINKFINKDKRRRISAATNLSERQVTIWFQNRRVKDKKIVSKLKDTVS
# HOXD13 [33] = molecular target: HOXD13 (Homo sapiens, UniProt P35453 263-343, T313A)
# HOXD13 (Homo sapiens, UniProt P35453 263-343, T313A), sequence (P35453 263-343 T313A): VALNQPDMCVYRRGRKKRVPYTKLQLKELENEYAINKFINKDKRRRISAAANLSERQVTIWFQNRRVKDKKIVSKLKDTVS
# HOXA2 [34] = molecular target: HOXA2 (Homo sapiens, UniProt O43364 129-215, Y150S)
# HOXA2 (Homo sapiens, UniProt O43364 129-215, Y150S), sequence (O43364 129-215 Y150S): as the sequence (O43364 129-215 R185T) above, with Y22S, T57R counted along it
# HOXA2 [35] = molecular target: HOXA2 (Homo sapiens, UniProt O43364 129-215)
# HOXA2 (Homo sapiens, UniProt O43364 129-215), sequence (O43364 129-215): as the sequence (O43364 129-215 R185T) above, with T57R counted along it
# HOXB4 (Homo sapiens, UniProt P17483 148-234), sequence (P17483 148-234): as the sequence (P17483 148-234 V174I) above, with I27V counted along it
sequence,measurement,setting,value
AGACCAGC,binding signal,HOXB4 [1],"7.43 upbm affinity estimate (log intensity, higher = more binding, comparable within an allelic series)"
same,binding signal,PAX4 [2],"9.14 upbm affinity estimate (log intensity, higher = more binding, comparable within an allelic series)"
same,binding signal,PAX4 [3],"9.21 upbm affinity estimate (log intensity, higher = more binding, comparable within an allelic series)"
same,binding signal,HOXB4 [4],"7.5 upbm affinity estimate (log intensity, higher = more binding, comparable within an allelic series)"
same,binding signal,PAX4 [5],"9.31 upbm affinity estimate (log intensity, higher = more binding, comparable within an allelic series)"
same,binding signal,PAX4 [6],"9.23 upbm affinity estimate (log intensity, higher = more binding, comparable within an allelic series)"
same,binding signal,PAX4 [7],"9.22 upbm affinity estimate (log intensity, higher = more binding, comparable within an allelic series)"
same,binding signal,PAX4 [8],"9.29 upbm affinity estimate (log intensity, higher = more binding, comparable within an allelic series)"
CACGTGGG,binding signal,HOXB4 [1],"7.46 upbm affinity estimate (log intensity, higher = more binding, comparable within an allelic series)"
same,binding signal,HOXB4 [4],"7.46 upbm affinity estimate (log intensity, higher = more binding, comparable within an allelic series)"
GCTGCGCC,binding signal,HOXB4 [1],"7.58 upbm affinity estimate (log intensity, higher = more binding, comparable within an allelic series)"
same,binding signal,ALX4 [9],"8.05 upbm affinity estimate (log intensity, higher = more binding, comparable within an allelic series)"
same,binding signal,ALX4 [10],"8.03 upbm affinity estimate (log intensity, higher = more binding, comparable within an allelic series)"
same,binding signal,HOXB4 [4],"7.62 upbm affinity estimate (log intensity, higher = more binding, comparable within an allelic series)"
same,binding signal,ALX3 [11],"7.68 upbm affinity estimate (log intensity, higher = more binding, comparable within an allelic series)"
same,binding signal,ALX3 [12],"7.52 upbm affinity estimate (log intensity, higher = more binding, comparable within an allelic series)"
same,binding signal,PROP1 [13],"6.8 upbm affinity estimate (log intensity, higher = more binding, comparable within an allelic series)"
same,binding signal,PROP1 [14],"6.45 upbm affinity estimate (log intensity, higher = more binding, comparable within an allelic series)"
same,binding signal,ALX3 [15],"7.66 upbm affinity estimate (log intensity, higher = more binding, comparable within an allelic series)"
same,binding signal,ALX3 [16],"7.62 upbm affinity estimate (log intensity, higher = more binding, comparable within an allelic series)"
same,binding signal,PROP1 [17],"6.48 upbm affinity estimate (log intensity, higher = more binding, comparable within an allelic series)"
same,binding signal,ALX3 [18],"7.7 upbm affinity estimate (log intensity, higher = more binding, comparable within an allelic series)"
GTCCCAAC,binding signal,HOXB4 [1],"7.52 upbm affinity estimate (log intensity, higher = more binding, comparable within an allelic series)"
same,binding signal,HOXB4 [4],"7.63 upbm affinity estimate (log intensity, higher = more binding, comparable within an allelic series)"
ACCCCCGT,binding signal,HOXB4 [1],"7.65 upbm affinity estimate (log intensity, higher = more binding, comparable within an allelic series)"
same,binding signal,HOXB6 [19],"8.84 upbm affinity estimate (log intensity, higher = more binding, comparable within an allelic series)"
same,binding signal,HOXB4 [4],"7.64 upbm affinity estimate (log intensity, higher = more binding, comparable within an allelic series)"
same,binding signal,ALX1 [20],"6.28 upbm affinity estimate (log intensity, higher = more binding, comparable within an allelic series)"
same,binding signal,ALX3 [11],"7.64 upbm affinity estimate (log intensity, higher = more binding, comparable within an allelic series)"
same,binding signal,ALX1 [21],"6.2 upbm affinity estimate (log intensity, higher = more binding, comparable within an allelic series)"
same,binding signal,ALX3 [12],"7.58 upbm affinity estimate (log intensity, higher = more binding, comparable within an allelic series)"
same,binding signal,ALX3 [15],"7.58 upbm affinity estimate (log intensity, higher = more binding, comparable within an allelic series)"
same,binding signal,ALX3 [16],"7.57 upbm affinity estimate (log intensity, higher = more binding, comparable within an allelic series)"
same,binding signal,ALX1 [22],"6.29 upbm affinity estimate (log intensity, higher = more binding, comparable within an allelic series)"
same,binding signal,ALX3 [18],"7.61 upbm affinity estimate (log intensity, higher = more binding, comparable within an allelic series)"
same,binding signal,HOXB6 [23],"8.76 upbm affinity estimate (log intensity, higher = more binding, comparable within an allelic series)"
CCTGCCCC,binding signal,HOXB4 [1],"7.51 upbm affinity estimate (log intensity, higher = more binding, comparable within an allelic series)"
same,binding signal,PAX4 [2],"9.03 upbm affinity estimate (log intensity, higher = more binding, comparable within an allelic series)"
same,binding signal,PAX4 [3],"9.15 upbm affinity estimate (log intensity, higher = more binding, comparable within an allelic series)"
same,binding signal,HOXB4 [4],"7.65 upbm affinity estimate (log intensity, higher = more binding, comparable within an allelic series)"
same,binding signal,PAX4 [5],"9.01 upbm affinity estimate (log intensity, higher = more binding, comparable within an allelic series)"
same,binding signal,PAX4 [6],"9.07 upbm affinity estimate (log intensity, higher = more binding, comparable within an allelic series)"
same,binding signal,PAX4 [7],"9 upbm affinity estimate (log intensity, higher = more binding, comparable within an allelic series)"
same,binding signal,PAX4 [8],"9.13 upbm affinity estimate (log intensity, higher = more binding, comparable within an allelic series)"
GAGCCGGC,binding signal,HOXB4 [1],"7.56 upbm affinity estimate (log intensity, higher = more binding, comparable within an allelic series)"
same,binding signal,HOXC10 [24],"10 upbm affinity estimate (log intensity, higher = more binding, comparable within an allelic series)"
same,binding signal,HOXB4 [4],"7.62 upbm affinity estimate (log intensity, higher = more binding, comparable within an allelic series)"
same,binding signal,NKX2-6,"9.46 upbm affinity estimate (log intensity, higher = more binding, comparable within an allelic series)"
same,binding signal,MSX2 [25],"9.47 upbm affinity estimate (log intensity, higher = more binding, comparable within an allelic series)"
same,binding signal,ALX3 [11],"7.82 upbm affinity estimate (log intensity, higher = more binding, comparable within an allelic series)"
same,binding signal,HOXC10 [26],"9.91 upbm affinity estimate (log intensity, higher = more binding, comparable within an allelic series)"
same,binding signal,MSX2 [27],"9.45 upbm affinity estimate (log intensity, higher = more binding, comparable within an allelic series)"
same,binding signal,ALX3 [12],"7.87 upbm affinity estimate (log intensity, higher = more binding, comparable within an allelic series)"
same,binding signal,ALX3 [15],"7.74 upbm affinity estimate (log intensity, higher = more binding, comparable within an allelic series)"
same,binding signal,ALX3 [16],"7.7 upbm affinity estimate (log intensity, higher = more binding, comparable within an allelic series)"
same,binding signal,MSX2 [28],"9.45 upbm affinity estimate (log intensity, higher = more binding, comparable within an allelic series)"
same,binding signal,ALX3 [18],"7.79 upbm affinity estimate (log intensity, higher = more binding, comparable within an allelic series)"
CGGGGGGA,binding signal,HOXB4 [1],"7.79 upbm affinity estimate (log intensity, higher = more binding, comparable within an allelic series)"
same,binding signal,HOXA2 [29],"7.04 upbm affinity estimate (log intensity, higher = more binding, comparable within an allelic series)"
same,binding signal,HOXB4 [4],"7.87 upbm affinity estimate (log intensity, higher = more binding, comparable within an allelic series)"
same,binding signal,HOXD13 [30],"8.99 upbm affinity estimate (log intensity, higher = more binding, comparable within an allelic series)"
same,binding signal,HOXA2 [31],"10.1 upbm affinity estimate (log intensity, higher = more binding, comparable within an allelic series)"
same,binding signal,HOXD13 [32],"9.17 upbm affinity estimate (log intensity, higher = more binding, comparable within an allelic series)"
same,binding signal,HOXD13 [33],"9.29 upbm affinity estimate (log intensity, higher = more binding, comparable within an allelic series)"
same,binding signal,HOXA2 [34],"10.3 upbm affinity estimate (log intensity, higher = more binding, comparable within an allelic series)"
same,binding signal,HOXA2 [35],"7.09 upbm affinity estimate (log intensity, higher = more binding, comparable within an allelic series)"
